Ba/F3 V617F tox: loss of viability in JAK2V617F-driven Ba/F3 cells. Ba/F3 EpoR-JAK2V617F viability, ATP luminescence. inhibition, % at 5.6 µM. 220,000 compounds, 1.1% hits. AID 1446;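 active means inhibition above the campaign mean plus 3 SD over all tested compounds, cut at about 24% in these data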;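 further: cytokine-independent growth of Ba/F3 cells driven by EpoR plus mutant JAK2; 0% = DMSO-treated cells and 100% = JAK inhibitor I control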
KLF5 inh: inhibitors of KLF5 expression; DLD-1 KLF5 promoter-luciferase reporter, luminescence; inhibition, % at 5 µM; 290,000 compounds, 0.23% hits; AID 1700;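 active means inhibition above a per-plate limit of that plate's mean compound inhibition plus 3 SD, cut at about 60% in these data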;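 further: 0% = DMSO wells and 100% = LY294002 at 200 µM; higher means less KLF5 promoter-driven luciferase light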
APP 5UTR inh: APP translation inhibition | inhibition, % at 2 µM | 190,000 compounds, 0.82% hits | SH-SY5Y APP 5'UTR-luciferase reporter, luminescence;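 active means inhibition above a set limit, derived from the sample mean plus 3 SD, cut at about 45% in these data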
BaF3 tox: parental Ba/F3 viability inhibition as JAK2V617F counter-screen; CellTiter-Glo ATP luminescence; inhibition, % at 5.6 µM; 220,000 compounds, 1.1% hits;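 active means inhibition above a per-campaign cutoff, the mean inhibition of all tested compounds plus 3 SD, cut at about 27% in these data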;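 further: 0% = DMSO wells and 100% = JAK Inhibitor I control wells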
aSyn UTR inh: MLPCN primary screen, SNCA 5' untranslated region. alpha-synuclein 5'UTR reporter, inhibitor activity. inhibition, % (tested at 7.5 µM). 300,000 compounds, 0.82% hits; in the data active means inhibition above about 60%;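 further: H4 neuroglioblastoma cells stably carrying SNCA 5'UTR luciferase fusion; 0% = DMSO wells and 100% = positive control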
IEC-6 tox-1: kills IEC-6 intestinal cells in KLF5 counter-screen; 290,000 compounds, 0.78% hits; inhibition, % at 5 µM; AID 1825; IEC-6 cytotoxicity, luminescence viability;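 further: 0% = plate median of test compound wells and 100% = cytotoxic reference compound wells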
KLF5 inh confirm: confirmation of KLF5 inhibitors; shares compounds with KLF5 inh; DLD-1 KLF5 promoter firefly luciferase reporter, luminescence; inhibition, % at 4 µM; 610 compounds, 79% hits;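 active means inhibition above a set limit taken from the earlier primary screen, cut at about 63% in these data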;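 further: 0% = DMSO wells and 100% = LY294002 at 200 µM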
IEC-6 tox-2: counter-screen for KLF5 inhibitors: cytotoxicity in rat IEC-6 cells; inhibition, % at 4 µM; IEC-6 rat intestinal cells, viability luminescence; shares compounds with KLF5 inh; 610 compounds, 56% hits; in the data active means inhibition above about 23%;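 further: cells exposed to compounds for 48 hours before viability read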
IEC-6 cytotox cf: confirmation of cytotoxic compounds in rat IEC-6 intestinal epithelial cells | shares compounds with IEC-6 tox-1 | IEC-6 rat intestinal epithelial viability, luminescence | inhibition, % at 5 µM | 1,900 compounds, 63% hits;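 further: 0% = vehicle and 100% = reference cytotoxic drug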
* marks the source's active call; other numbers are inactive results; . = not tested or not shown. A selection: hits, their analogues and other compounds. The true share with any hit is near 2.2%. Unless noted, no stated cut-off is given here; in the data, active means inhibition above about 22%; inactive means the rest.

SMILES	Ba/F3 V617F tox	KLF5 inh	APP 5UTR inh	BaF3 tox	aSyn UTR inh	IEC-6 tox-1	KLF5 inh confirm	IEC-6 tox-2	IEC-6 cytotox cf
O=C(Nc1ccc(Cl)cn1)c1cccc2c(Br)cccc12	.	62*	.	.	-41	82*	-10	14	14
Cn1c2ccccc2c2cc(C(=O)N3CCOCC3)sc21	4	66*	-5	6	-11	15	44	17	.
Oc1ccc(C=Nc2ccc3ncccc3c2)c(O)c1	-1	-8	-54	1	-12	-1	.	.	.
COc1cc2c(c(OC)c1OC)-c1ccc(OC)c(=O)cc1[C@@H](N(C)CC#CCO)CC2	.	81*	.	.	87*	93*	92*	75*	74*
CCCCCCCCC[n+]1cccc2c3ccccc3ccc21	101*	75*	29	92*	69*	60*	71*	39*	72*
CC(C)CCN1CCN(Cc2coc3ccccc3c2=O)CC1CCO (configuration not stated)	.	-1	.	.	3	1	.	.	.
COc1ccc(S(=O)(=O)Nc2cccc(-c3ccc4nncn4n3)c2)cc1F	81*	70*	63*	79*	15	59*	81*	34*	.
CN(CC(O)COc1ccc(OCC(O)CN(C)C2CCCCC2)cc1)C1CCCCC1 (configuration not stated)	1	-36	9	6	-11	11	.	.	.
COc1cccc(/C=N/NC(=O)c2cc3c(OC)ccc(OC)c3[nH]2)c1O	.	88*	.	.	23	12	72*	-2	.
CCC1=Nc2cc(C(=O)NCCN3CCOCC3)ccc2Sc2ccccc21	.	-23	.	.	3	-1	.	.	.
COc1cc(NC(=O)COC(=O)CCOc2ccc(C)cc2)cc(OC)c1	.	-24	.	.	4	-6	.	.	.
Nc1ccc(-c2nc3ccc(C(=O)O)cc3s2)cc1	-1	109*	67*	0	95*	-3	105*	-7	.
COc1ccc(S(=O)(=O)NCc2ccccn2)cc1NC(=O)c1ccccc1F	.	64*	.	.	52	76*	81*	53*	52*
CC(C)CCN(C(=O)Nc1ccc(Cl)cc1)C1CCN(C(C)C)CC1	-1	-8	-12	4	-38	4	.	.	.
CCCC1=[N+](CC(=O)c2ccc(C)cc2)CCn2cccc21	-3	-14	-21	7	-51	7	.	.	.
C/C(=N\NC(=O)CCCNc1ccccc1)c1ccncc1	0	-38	-8	6	5	6	.	.	.
O=C(COc1ccccc1)Nc1ccc(-c2nnc(-c3ccco3)o2)cc1	2	-27	-31	4	-84	-7	.	.	.
CCn1c(/C=C/Nc2ccccc2)[n+](CC)c2ccc(Cl)cc21	6	-5	3	12	-46	-8	.	.	.
COc1cccc(C(NC(C)=O)c2ccc3cccnc3c2O)c1 (configuration not stated)	.	91*	.	.	72*	99*	97*	81*	75*
O=C(C/C=N\O)Nc1ccc(Oc2ccccc2)cc1	3	3	-8	4	30	-1	.	.	.
CCOc1ccc(C2=Nn3c(nnc3-c3ccccc3OC)SC2)cc1	96*	82*	95*	93*	109*	96*	94*	84*	83*
Cc1ccc(C)c(CSc2nc3[nH]ncc3c(=O)[nH]2)c1	83*	65*	85*	76*	24	63*	68*	53*	.
Cc1cc(=O)oc2c(C)c(OCC(=O)NCCCN3CCOCC3)ccc12	.	-34	.	.	-7	1	.	.	.
COc1ccc(CCNc2nnc(Sc3nnnn3-c3ccccc3)s2)cc1OC	93*	65*	94*	96*	120*	93*	80*	70*	77*

Source: PubChem
